The list is not random: actives were taken first. Their share in the collection is about 7.3%.
ELG1 genotox: inducers of genotoxicity in HEK293T ELG1-luciferase cells. HEK293T ELG1-luciferase reporter, luminescence, 16 h. Potency, µM (titrated, usually from 46 µM), for the others: at the top dose activity change, positive = activation, hits mostly activators. actives 1.3% (n = 330,000); also: % of control where 0% means no effect; nearly all actives have a fitted effect of over 60% in size
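ELG1-luciferase HEK293T cells, 2,000/well; compound pinned in; 16 hr, 37 °C, 5% CO2; ONE-Glo, 30 min RT; luminescence on CCD imager.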
Rab9 promoter act: activates the Rab9 promoter; actives 2.8% (n = 320,000); Huh7 Rab9 promoter-luciferase reporter, luminescence, 24 h; Potency, µM (highest dose often 9.22 µM), for inactives: top-dose activation, negative = inhibition, usual class: activators; also: % of control where 0% means no effect; nearly all actives have a fitted effect of over 60% in size
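Luminescence from Amplite-detected luciferase (10 minutes, ambient) reports Rab9 promoter activation. Before that, stable Rab9-luciferase Huh7 cells (1500/well, reduced-serum OP-MEM I plus 10% FBS) were exposed to compound for 24 hours at 37C.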
FLuc modulator: firefly luciferase modulation, counter-screen for miR-21 project; AID 588342; Potency, µM (titrated, usually from 57.5 µM), for the others: top-dose activity change, negative = inhibition, usual class: inhibitors; purified FLuc, Km substrates, luminescence inhibition; actives 6.9% (n = 360,000); P08659;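 also: plate controls were vehicle for no effect and reference inhibitor for full effect; nearly all actives have a fitted effect of over 55% in size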
Target sequence (P08659 whole entry, looked up): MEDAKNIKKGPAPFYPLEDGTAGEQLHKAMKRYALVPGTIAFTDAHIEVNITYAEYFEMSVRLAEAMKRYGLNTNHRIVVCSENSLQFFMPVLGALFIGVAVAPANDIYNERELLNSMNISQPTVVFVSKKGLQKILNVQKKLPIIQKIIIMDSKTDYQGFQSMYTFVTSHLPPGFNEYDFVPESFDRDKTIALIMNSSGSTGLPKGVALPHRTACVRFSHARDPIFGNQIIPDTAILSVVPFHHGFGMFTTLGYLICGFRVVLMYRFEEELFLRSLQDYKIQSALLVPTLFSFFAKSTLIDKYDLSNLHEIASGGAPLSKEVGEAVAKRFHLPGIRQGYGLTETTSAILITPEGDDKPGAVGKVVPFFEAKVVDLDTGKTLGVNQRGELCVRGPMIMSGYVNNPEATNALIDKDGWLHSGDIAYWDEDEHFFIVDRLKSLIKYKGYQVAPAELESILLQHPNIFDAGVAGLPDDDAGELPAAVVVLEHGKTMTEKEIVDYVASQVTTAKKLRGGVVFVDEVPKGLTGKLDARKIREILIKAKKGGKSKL
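Purified P. pyralis luciferase (10nM final) with 10uM D-luciferin and 10uM ATP (Km levels) in 50mM Tris acetate pH 7.5, 10mM Mg acetate, 0.01% Tween-20, 0.05% BSA; qHTS 6-point titration, ~60 µM downward; luminescence read.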
SMN2 splice enh: increases expression of the SMN2 splice variant. HEK293 SMN2-luciferase splicing reporter, luminescence, 30-36 h. Potency, µM (top dose mostly 46.1 µM), inactives show at the highest dose activity change, positive = activation, most hits filed as activators. actives 2.8% (n = 210,000); also: % of control where 0% means no effect; nearly all actives have a fitted effect of over 55% in size
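qHTS luciferase splicing reporter: luminescence rises when SMN2 exon 7 is included in transfected HEK293 cells. Compound exposure lasted 30-36 h at 37C, with 4.5 mM final sodium butyrate as control, followed by a ONE-Glo read.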
NPC1 prom act: activators of NPC1 promoter. Huh7 NPC1 promoter luciferase reporter, 24 h. actives 2.4% (n = 320,000). AID 485313. Potency, µM (titrated, usually from 9.22 µM), for the others: at the highest dose activation, hits mostly activators; also: % of control where 0% means no effect; nearly all actives have a fitted effect of over 60% in size
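Luminescence from an NPC1 promoter-driven luciferase reporter in stably transfected Huh7 cells was measured after 24 h compound treatment at 37 °C, followed by 10 min ambient incubation with luciferase detection reagent.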
p53 reactivation: mutant p53 re-activation in reporter cells | H1299 p53-A138V BP100-luciferase reporter, luminescence, 24 h | actives 0.063% (n = 320,000) | Potency, µM (highest dose often 92.2 µM), for the others: at the highest dose activity change, positive = activation, actives largely listed as activators | AID 504706; also: % of control where 0% means no effect; nearly all actives have a fitted effect of over 45% in size
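H1299 (p53-null), stable ts p53-A138V + BP100-Luc; 1000 cells/well, Opti-MEM/10% FBS; cpd 4 pt, 1:5; 24 h, 37 deg C, 5% CO2; detection reagent 10 min RT; luminescence.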
* = called active by the depositor; u = inconclusive; x = no result shown; [ ] = remark or other dose. Calls follow the shape of the dose curve; as a rule, active = well fitted curve in the direction sought with a large enough effect; inconclusive = small, poorly fitted or top-dose-only effect, or another doubt; inactive = no such curve, though single readings can be large; an effect the other way counts as inactive or inconclusive. Potency is read from the fitted curve at half-maximal effect.

SMILES | ELG1 genotox | Rab9 promoter act | FLuc modulator | SMN2 splice enh | NPC1 prom act | p53 reactivation
COc1cc(NC(=O)c2ccc(Br)o2)c(C(=O)O)cc1OC | 2.1% | -1.3% | 21.3µM* | 17.6% | -0.9% | 10.5%
O=C(NCCc1ccccc1)c1cnc2ccccc2n1 | u | 1.41µM* | 8.49µM* | x | 3.55µM* | u
COCCNC(=O)/C(C#N)=C/c1cc(C)n(C2CCCCC2)c1C | 1.3% | 0.794µM* | 3.01µM* | 6.31µM* | 1.78µM* | u
Cc1cc(C)cc(NC(=O)Nc2cccnc2)c1 | 3.1% | 2.5% | u | x | 2.5% | 0.7%
CCCSc1nnc(NC(=O)Nc2ccccc2OC)s1 | u | u | u | x | u | 17.9%
COc1ccccc1CN1CC(C(=O)NCc2ccc(C)c(F)c2)CCC1=O (stereo not drawn) | 2.1% | 1.2% | -1.9% | x | -5.7% | 9.0%
CN(C)c1ncnc2ccc(-c3ccccc3C#N)cc12 | x | x | x | -21.9% | x | x
O=C(NCCc1ccccc1)c1cccc([N+](=O)[O-])c1 | u | 29.6% | u | 11.2µM* | 25.1% | 19.1%
Cc1cccc(Cc2c(C)nc3nc(SCc4cccc(F)c4)nn3c2C)c1 | x | x | -5.6% | x | x | x
CCOc1ccc(-c2cc(C(=O)N/N=C/c3cccnc3)c3ccccc3n2)cc1 | 15.7% | u | 0.379µM* | x | -9.1% | -11.9%
CC(C)c1ccc(OC(=O)c2ccc3c(=O)n4c(nc3c2)CCC4)cc1 | u | 2.7% | 12µM* | x | 0.0% | 1.2%
NC(=S)N/N=C/c1ccc(-c2ccc(SC(F)F)cc2)o1 | -3.9% | -0.1% | 23.9µM* | x | -0.1% | 15.3%
Cc1cc(-c2csc(N)n2)c(C)n1Cc1ccco1 | -2.5% | -0.3% | u | u | 0.3% | -2.2%
Cc1ccnc(NC(=O)c2ccc(S(=O)(=O)N3CCCCC3)cc2)c1 | -1.0% | 0.9% | -9.4% | x | 3.2% | 2.6%
CC(=O)N[C@H](C(=O)O)C(C)(C)SN=O | x | -2.1%[46.1 µM] | x | 0.0% | 5.2%[46.1 µM] | x
O=C(Cc1nc2ccccc2s1)c1ccc(O)cc1O | u | 3.16µM* | u | u | 3.16µM* | u
COc1ccc2nc(NC(=O)c3ccc([N+](=O)[O-])o3)sc2c1 | 20.9% | 2.82µM* | 2.13µM* | x | u | x
O=C(O)c1ccc(N/N=C/c2ccc(F)c(F)c2)cc1 | 5.17µM* | 0.316µM* | 1.69µM* | 1.41µM* | 0.316µM* | 24.9%
CN(C)c1ccc(-c2cc(O)c3ncccc3c2)cc1 | 16.4µM* | -1.7% | 15.1µM* | x | -6.9% | u
Cc1ccc(-c2cc(C(=O)N3CCN(c4ncccn4)CC3)c3cc(Br)ccc3n2)o1 | -5.4% | -3.2% | 4.78µM* | -13.6% | 2.3% | -1.2%
Cc1cc(C(=O)COc2ccccc2[N+](=O)[O-])c(C)n1C1CC1 | 4.7% | u | u | u | 25.7% | u
O=C1CCC(=O)N1c1ccc(-c2nc3sc4c(c3c(=O)o2)CCC4)cc1 | -0.9% | 1.6% | 21.3µM* | x | -2.6% | -1.4%
Oc1cc(-c2ccc(N3CCCCC3)nc2)cc2cccnc12 | 18.3µM* | 4.1% | u | x | 9.6% | u
Cc1cc[n+](CC(=O)c2cc3ccccc3oc2=O)cc1 | 14.7% | 24.6% | 23.9µM* | -2.0% | 1.3% | u
CCN(CC)c1ccc(/C=C(\C#N)c2ccccn2)cc1 | u | 0.126µM* | 1.07µM* | 1.41µM* | 0.447µM* | x
SMILES | ELG1 genotox | Rab9 promoter act | FLuc modulator | SMN2 splice enh | NPC1 prom act | p53 reactivation
O=C1NN(c2ccccc2)C(=O)/C1=C\c1ccccc1 | 8.4% | -2.2% | 16.9µM* | x | -0.9% | -1.1%
COc1cccc(NC(=O)C2CCC2)c1 | -0.2% | -1.4% | -0.1% | x | -0.5% | 16.2%
Cc1ccc(Cl)cc1NC(=O)c1ccc(NC(=O)N2CCSc3ncccc32)cc1 | x | x | -11.2% | x | x | x
COCCNc1cc(C)nc2cc(-c3ccc(C)cc3)nn12 | u | u | 6.01µM* | -1.9% | u | -0.8%
Cc1cccc(OCCn2c(SCC(N)=O)nc3ccccc32)c1 | x | x | 4.0% | 7.1% | x | x
O=C(NCc1ccc(F)cc1)c1cccs1 | -0.9% | 3.8% | 2.8% | x | 1.4% | x
CSc1cccc(Nc2nc3c(S(=O)(=O)c4ccccc4)nnn3c3ccc(Cl)cc23)c1 | x | x | -3.2% | 7.8% | x | x
Cc1ccc(C(C)C)cc1S(=O)(=O)Nc1cccnc1 | -1.0% | -1.0% | -3.1% | x | 0.6% | -17.7%
Cc1cc(C)cc(OCC(=O)Nc2nonc2NC(=O)COc2cc(C)cc(C)c2)c1 | -1.3% | -5.7% | -2.4% | -2.1% | -2.1% | 3.0%
O=C(CSc1nc2ccccc2s1)c1ccc(O)cc1O | 9.6% | 0.0%[1.84 µM] | 13.5µM* | x | u | u
CCC1=Nc2cc(C(=O)NCCc3ccc(OC)c(OC)c3)ccc2Sc2ccccc21 | x | x | -2.6% | -39.5% | x | x
CCCCn1cc(S(=O)(=O)c2ccc(CC)cc2)c(=O)c2cc(F)c(N3CCOCC3)cc21 | x | x | -7.7% | x | x | x
COc1cccc(N2CCN(C(=O)c3c4c(nc5ccccc35)C(=O)N(C3CCCCC3)C4)CC2)c1 | x | x | -11.8% | x | x | x
C=CCNC(=O)NC(=O)CSc1nnc(C(F)(F)F)n1C | 0.4% | 1.1% | 0.6% | -6.3% | -2.5% | 1.9%
COC(=O)c1ccc(NC(=S)NC(=O)C2CCC2)cc1 | 17.3% | 1.6% | u | x | 1.7% | 11.7%
CC(=O)N1c2ccc(S(=O)(=O)NCC3CCC(C(=O)Nc4cccc(C)n4)CC3)cc2CC1C (stereo not drawn) | -17.9% | -40.0% | -1.5% | x | -29.5% | -3.2%
O=C(NCC1CCCO1)c1ccc2nc(N3CCCCC3)sc2c1 (stereo not drawn) | u | u | 16.9µM* | -0.1% | 2µM* | u
COc1ccc2cc(C(C)CO)ccc2c1 (stereo not drawn) | x | x | x | -0.1% | x | x
COc1ccc(/C=N/n2c(N)nc3ccccc32)cc1OC | 17.4% | 25.9% | 5.36µM* | 28.7% | u | 0.0%
O=C(NC1=NCCS1)c1csc2ccccc12 | u | 1.58µM* | -26.7%[2.3 µM] | 11.2µM* | 2.24µM* | u
Cc1cc(NC(=O)c2cc(-c3ccccc3)on2)n(-c2ccccc2)n1 | 0.3% | -1.1% | 1.2% | u | -1.5% | 14.0%
C/C=C(\C)c1nnc(NC(=O)c2ccco2)s1 | 16.4µM* | u | 15.1µM* | 12.6µM* | u | u
COc1cccc(C(=O)Nc2ccc3[nH]ncc3c2)c1 | u | 3.55µM* | 10.7µM* | x | 2.82µM* | x

Source: PubChem BioAssay
